The sample as a whole holds a higher share of hits than the screen did.
Pf Dd2 inh = Plasmodium falciparum Dd2 growth inhibition; P. falciparum Dd2 growth, SYBR Green, 72 h; Potency, µM (top dose mostly 28.9 µM), for inactives: at the top dose activity, negative = inhibition, actives largely listed as inhibitors; actives 4.3% (n = 120,000); active means well fitted inhibition curve with a large enough effect;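 further: plate controls were DMSO vehicle for no effect and reference drug for full effect; nearly all actives have a fitted effect of over 65% in size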
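Readout: SYBR Green fluorescence, 485 nm excitation, 535 nm emission, after ~16 h lysis at 37C. Before that, Dd2-infected red cells (2.5% hematocrit) grew 72 h with compound, 29 uM top final concentration.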
Active calls of the source: *; i = inactive; [ ] = remark or other dose. Potency means the concentration at half of the fitted maximal effect.

SMILES	Pf Dd2 inh
O=C1Nc2ccc(-c3ccc4c(c3)OCO4)cc2C(=O)N2CCN(C(=O)COc3ccccc3)C[C@H]12	i
Cc1ccc2nc(-c3ccccc3O)c(Nc3ccccc3C)n2c1	1.4µM*
O=C(Cn1ccn2nc(-c3ccccc3)c(CO)c2c1=O)Nc1ccc(C(F)(F)F)cc1	25%
COc1ccc(-c2cc(C(=O)NCc3c(C)cc(C)[nH]c3=O)c3c(c2)N(C(C)C)CCO3)cc1OC	i
COc1cc(NC(=O)Cn2c(-c3ccc(F)cc3)nc(C)c(CCO)c2=O)cc(OC)c1	11µM*
O=C1[C@H]2CN(Cc3ccc(F)c(Cl)c3)C[C@H]2C(=O)N1Cc1ccc2c(c1)OCO2	i
Cc1ccc(CNC(=O)CSc2nc3n[nH]c(C)c3c(=N)n2-c2cccc(C)c2)cc1	-13%
O=C(Nc1ccc(F)cc1)C1CN(S(=O)(=O)c2cccnc2)CC12CCCCC2 (centres undefined)	-29%
COCCN1C(=O)c2ccccc2C(C(=O)Nc2cccc(C)n2)C12CCCCC2 (centres undefined)	i
COCCn1ncc(N2CCC(NC(=O)C(C)(C)C)CC2)cc1=O	13%
Cn1c(C(=O)NCCc2ccccn2)nc2nc(-c3ccccc3)c(Cl)cc21	i
CCCN1CCC2(CCN(C(=O)c3ccc(C)cc3)CC2)Oc2ccccc21	-2%
O=C(CCc1ccc(O)cc1)N1CCC2(CCNCC2)CC1	14%
CN(C)c1ccc(CN[C@H]2CO[C@H]3[C@@H]2OC[C@H]3OC(=O)Nc2ccc(Oc3ccccc3)cc2)cc1	i
c1cnc2nc(C3CCCNC3)[nH]c2c1 (centres undefined)	15%[44.1 µM]
CCCN(CCC)CCNC(=O)C1CCN(c2nc3ccc(CC)cc3s2)CC1	7.1µM*
Cc1ccc(-n2c(=O)c3cccnc3n2CC(=O)NCc2ccc(Cl)cc2)cc1	-6%
COc1ccc(C(C)=O)cc1CSc1nc(NCc2ccc(Cl)cc2)c2ccccc2n1	i
Cc1ccc(CN(Cc2ccco2)C(=O)COc2ccccc2C)cc1	i
CC1=C(C(=O)Nc2ccc(C)cc2C)C(c2ccc(C(=O)O)cc2)n2nc(SCc3ccccc3)nc2N1 (centres undefined)	-5%
Cc1ccc(Cl)cc1N(C)C(=O)c1cc2c(Cl)nc3ccccc3c2s1	20%
COc1ccc(NC(=O)O[C@@H]2CC[C@]3(C)C(CC[C@@H](O)[C@H]3CC(=O)NCc3ccc4c(c3)OCO4)[C@]2(C)CO)cc1 (some centres undefined)	-22%
COc1ccc(NC(=O)CSc2nc3c([nH]c4ccccc43)c(=O)n2-c2ccccc2)c(OC)c1	5µM*
O=C(N[C@H]1CCN2C(=O)N(c3cccc4nsnc34)C(=O)[C@@H]2C1)c1ccc(F)c(Cl)c1	-15%
c1ccc(-c2nc(-c3ccncc3)no2)c(OC2CCNC2)c1 (centres undefined)	13µM*
SMILES	Pf Dd2 inh
COc1ccc(N2CCN(CCCNC(=O)Cn3c(-c4cccs4)cc4ccccc43)CC2)cc1	11µM*
Cc1ccc(C(=O)N2[C@@H]3CC[C@H]2CC(NC(=O)c2cnc(C)cn2)C3)c(C)c1 (some centres undefined)	2%
Cc1ccc(-c2cc(N3CCCN(C(=O)c4ccsc4)CC3)n[nH]2)cc1C	i
COc1ccc(OC)c(S(=O)(=O)N[C@H]2CO[C@H]3[C@@H]2OC[C@H]3OC(=O)Nc2cccc3ccccc23)c1	i
CNC(=O)[C@@H]1CNC[C@H]1c1nc(C)no1	-1%
Cn1cccc1C(=O)N1CCOCC1CC(=O)N1CCSCC1 (centres undefined)	-3%
CC(C)Cc1nc(NC(=O)C[C@H]2NC(=O)c3ccccc3NC2=O)n[nH]1	-6%
C=CCn1cc(CN(Cc2ccco2)Cc2cccs2)c(C)n1	-20%
O=C(CCc1c[nH]c2ccccc12)Nc1cccc(-c2nnc3n2CCCC3)c1	3.2µM*
CCOc1ccc(NC(=O)N2CC(C(=O)N(C)C)C3(CCOCC3)C2)cc1 (centres undefined)	-17%
Cc1ccc(C(=O)N2CCn3c(nnc3-c3ccccc3)C2)cc1	i
CN1C[C@@H]2CCCN3CCC[C@@H]([C@H]23)[C@H]1CCCC(=O)NCC1CC1	-5%
O=C(CCC1CCCC1)N1CCC2(CC1)CC(N(Cc1ccc(F)cc1)C1CC1)CCO2 (centres undefined)	3.5µM*
CC(=O)N[C@H](C)c1onc(-c2ccc(Cl)cc2)c1C(=O)O	14%[44.1 µM]
Cc1cc(C)cc(NC(=O)CSc2nc3c([nH]c4ccccc43)c(=O)n2-c2ccc(F)cc2)c1	10µM*
O=C(Cc1ccc(F)cc1)N1CCN(c2cc(C(F)(F)F)ncn2)CC1	i
Cc1ncc2c(c1CNC(=O)c1cc(C(C)C)n3ncnc3n1)CCNC2	-4%
Cc1cc(C(=O)N2CCC(Cc3nc(-c4ccccc4)n[nH]3)CC2)nn1C	i
CCN(CC)C(=O)CSc1nc(-c2ccccc2F)nc2c1Cc1c(CO)cnc(C)c1O2	11µM*
CCOC(=O)c1sc(NC(=O)c2cc3nc(-c4ccc(Br)cc4)cc(C(F)(F)F)n3n2)c(C(=O)OCC)c1C	39%
N#Cc1ccc(CN2CCCN(S(=O)(=O)c3ccccc3)CCC(=O)NCC2)cc1	i
CN1Cc2nc(Nc3ccc(C(F)(F)F)cc3)ccc2OCC1=O	i
COc1ccc(CN2CCC(N3CCCCCC3=O)CC2)cc1	13%[44.1 µM]
CC(C)(C)OC(=O)N1CCC(c2c(C(=O)Nc3ccc4c(c3)OCCO4)cnn2-c2ccc(Cl)cc2)CC1	7.1µM*
CCOCCn1cnc(-c2ccccc2)c1-c1cccc(C#N)c1	i
SMILES	Pf Dd2 inh
COc1cc(OC)cc(C(=O)Nc2ccc3nc4c(c(Nc5ccc(OC)c(OC)c5)c3c2)CCCC4)c1	0%
c1csc(-c2nc3nccc(-c4ccncc4)n3n2)c1	-13%
CS(=O)(=O)N1CCn2cc(C(=O)Nc3ccc(Cl)cc3Cl)nc2C1	-4%
Cc1cc2nc3n(c(=O)c2n1CC(=O)Nc1ccc2c(c1)OCCO2)CCCCC3	-7%
CCO[C@H]1CN(C(=O)Cc2ccc3nc(C)[nH]c3c2)C[C@@H]1O	-19%
CNC(=O)CCn1ncc2cc(OC3CCc4cccc(-c5ccc(O)c(F)c5)c43)ccc21 (centres undefined)	i
Cc1cc(NC(=O)CC[C@H]2NC(=O)c3ccccc3NC2=O)nn1C	-9%
O=C1NCCCCCCN(S(=O)(=O)c2ccccc2)[C@H]2CCC[C@@H]12	-10%
COc1ccc(NC(=O)C2Cn3cccc3C(=O)N2C)cc1 (centres undefined)	-18%
O=C(Nc1cccc(Cl)c1)N1CC(n2cc(COc3ccccc3)nn2)C1	7.9µM*
COc1ccc(CCC(=O)NCc2ccc3c(c2)CCN3C(=O)c2ccccc2)cc1	6.3µM*
COc1ccc(CC(=O)N2CC[C@@H](CC(=O)O)[C@@H](CCN3C[C@@H]4C[C@H](C3)c3cccc(=O)n3C4)C2)cc1	-18%
COc1cccc(CN(C)C(C)c2cccs2)c1 (centres undefined)	i
COc1ccccc1C(=O)Nc1c(C(=O)N(CCN(C)C)Cc2ccco2)oc2ccccc12	6.3µM*
O=C(NC1CCCN(c2cc(N3CCCC3)ncn2)C1)c1ccsc1 (centres undefined)	-14%[5.79 µM]
O=C(c1cccc(OC(F)(F)F)c1)N1CCN(c2cc(-c3ccc(F)cc3)[nH]n2)CC1	i
Cc1noc(-c2ccc(OC(F)(F)F)cc2)c1C(=O)NCCCc1ccccc1	i
CC(c1n[nH]c(=O)n1CCc1ccccc1F)n1cccn1 (centres undefined)	8%
COCCCNC(=O)C1c2ccccc2C(=O)N(CC(C)C)C12CCCCC2 (centres undefined)	-8%

Compound activity from PubChem BioAssay.
